Source: publication PMC6212790, “How bacterial xenogeneic silencer rok distinguishes foreign from self DNA in its resident genome”
In all, about 33,000 sequences were measured (“e-score”: median about -0.037, highest 2% from about 0.34 on). The list comes from a sample in which the highest values are over-represented; it also holds similar and randomly drawn sequences.

Each sequence was assayed against T1, GST-Rok (full length) (Bacillus subtilis subsp. subtilis str. …, UniProt O34857 1-191) (assay: protein binding microarray; Rok is a gene silencer of Bacillus subtilis; high values mean tight binding). Conditions: protein: recombinant; tags: GST (pTH5325, pDEST15-Magic modified); dsDNA, one strand shown.
T1 sequence: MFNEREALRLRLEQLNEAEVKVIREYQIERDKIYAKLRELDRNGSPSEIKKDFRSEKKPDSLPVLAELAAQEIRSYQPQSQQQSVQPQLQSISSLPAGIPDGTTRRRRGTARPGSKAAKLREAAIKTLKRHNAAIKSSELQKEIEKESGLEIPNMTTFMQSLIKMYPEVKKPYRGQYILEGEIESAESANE
Outline: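 Each has a 25-mer constant primer and a 35-mer variable part from a de Bruijn sequence of order 10, covering every non-palindromic 8-mer at least 32 times (palindromic 16). Preference for each 8-mer is given as a rank-based, unitless enrichment score (E-score). Its range runs from 0.5 (most favored) to −0.5 (most disfavored).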

| Sequence | binding signal [E-score] |
| --- | --- |
| CATAATCA | 0.164 |
| GCATGCTA | 0.111 |
| GACTAGTC | 0.224 |
| GTATTTAA | 0.285 |
| ACCTTGCG | -0.00332 |
| CATAGAAA | 0.129 |
| ATCGAAAT | 0.357 |
| AATGAATT | 0.29 |
| CGATATAA | 0.357 |
| CAGTGGAA | 0.0127 |
| CATGGTAC | 0.13 |
| GCATTAAC | 0.0561 |
| CTGGCTCA | 0.0475 |
| AAACTATT | 0.458 |
| ACGCAGTA | 0.125 |
| ATAGAAAC | 0.288 |
| AAAAAGTT | 0.0934 |
| CTTCACAA | 0.035 |
| GAGAACAA | -0.119 |
| AAATCTAT | 0.315 |
| CCATCCGC | -0.114 |
| AATGTAGT | 0.363 |
| AACTTATC | 0.134 |
| CACTAATA | 0.277 |
| TCGAAAAA | -0.0412 |

| Sequence | binding signal [E-score] |
| --- | --- |
| CTAGCGAC | -0.128 |
| AATCAATA | 0.296 |
| CGAAAAGA | 0.00822 |
| CGTAGTAG | 0.204 |
| CATATCTA | 0.293 |
| ATGTACAG | 0.3 |
| ATACCGAC | 0.0836 |
| CCTAGTAC | 0.125 |
| TACCGAAA | 0.225 |
| TACCGGTA | 0.37 |
| AGCGCTAT | -0.0624 |
| CGTTCGGA | -0.107 |
| TATATCGA | 0.304 |
| ACTATTAT | 0.386 |
| AGATTCAA | 0.0974 |
| AAATAGTA | 0.42 |
| CGAGTTAA | 0.153 |
| CTCACTCA | 0.0449 |
| GATTATAC | 0.217 |
| ACAATTCT | 0.149 |
| ACTAGATC | 0.327 |
| ATTACTAC | 0.355 |
| CTTTACGC | 0.177 |
| GTACGATA | 0.252 |
| AGACGCAA | -0.089 |

| Sequence | binding signal [E-score] |
| --- | --- |
| GACTATCA | -0.0777 |
| CAGCATTC | 0.0234 |
| CCTAACGA | -0.117 |
| GCAAATCA | 0.0652 |
| AGCATTAT | 0.255 |
| AGATATCA | 0.127 |
| TACCAAAA | 0.165 |
| ACCGGTGG | -0.196 |
| CTACTAGA | 0.32 |
| GGTAAAAC | 0.192 |
| TAGTACTA | 0.44 |
| ATACCGAT | 0.342 |
| GCATTCCA | -0.149 |
| CCTGCGAA | -0.196 |
| AATTAGTG | 0.322 |
| AAATAGCG | 0.0843 |
| ACATAACC | 0.0404 |
| AAATTTAC | 0.336 |
| TGCTGCAA | -0.149 |
| GATGTACA | 0.282 |
| CCTTACCG | 0.0725 |
| ATTTATAC | 0.356 |
| ACTATACA | 0.322 |
| CAACTACA | 0.18 |
| AGCCAAAT | 0.0925 |

| Sequence | binding signal [E-score] |
| --- | --- |
| CATATAGA | 0.133 |
| AAGGAGTC | -0.107 |
| CACTACTA | 0.354 |
| ATATATAG | 0.416 |
| ACAACTAG | 0.351 |
| GAATGGCC | -0.15 |
| CGGTGTTC | -0.0645 |
| GATTTCGA | 0.183 |
| ACGCAGAG | -0.119 |
| CATATAAG | 0.119 |
| ATCTACAC | 0.348 |
| CGGCGAAG | 0.0313 |
| AAATCTCG | 0.144 |
| GTAGTAGA | 0.33 |
| CACTTTTC | 0.0315 |
| TAACTACA | 0.441 |
| CTTCTTTC | 0.0125 |
| CCCTACTA | -0.0153 |
| GGTAGTTA | 0.413 |
| GTAATTAC | 0.421 |
| TATACTAA | 0.364 |
| AGTTACCC | 0.179 |
| GTCTGGCA | -0.182 |
| AGCTAGTA | 0.373 |
| AATCATTA | 0.158 |

| Sequence | binding signal [E-score] |
| --- | --- |
| AGAACTAG | 0.298 |
| AAACTAAC | 0.233 |
| ATACTTAA | 0.0668 |
| AAATATAA | 0.253 |
| GAATAGAA | 0.101 |
| ATAGCCTC | -0.165 |
| AACTCAGG | 0.0467 |
| AGCCCTAT | -0.0484 |
| CTGAGATA | 0.0758 |
| ACCAGCCG | 0.0494 |
| AACTTATA | 0.403 |
| AGCTGCTC | -0.187 |
| GAATATAC | 0.306 |
| AGTAGCTG | 0.204 |
| CGTAATAG | 0.318 |
| CTCTCACA | -0.156 |
| CTAAAAAC | 0.082 |
| GTTGTATA | 0.348 |
| ATATTAAT | 0.345 |
| CACAAATG | -0.0865 |
| AGTTATAT | 0.291 |
| AGTAGTAC | 0.336 |
| AGGTCACT | -0.137 |
| TAGAAGAA | 0.109 |
| GAGTTATA | 0.222 |

| Sequence | binding signal [E-score] |
| --- | --- |
| ATAGGTCA | 0.156 |
| CATAGTAG | 0.0836 |
| ACATAAAC | 0.257 |
| ATAATGTA | 0.4 |
| ATCTACAA | 0.276 |
| CTACTACA | 0.339 |
| ATGAAATC | 0.029 |
| AGGTGCCA | -0.0282 |
| GAAGACTC | -0.114 |
| ACACTACT | 0.236 |
| CTCTACAA | 0.0924 |
| CGTAGGTA | 0.347 |
| ACGCTCCT | -0.000812 |
| TGCTAGAA | 0.387 |
| CTAGAAAC | 0.3 |
| GTGATTTA | 0.06 |
| AGAATTCA | 0.0872 |
| TGTAGTAA | 0.349 |
| CGGCTATC | -0.0522 |
| AGTAATTA | 0.381 |
| ACTAGGCG | -0.156 |
| GAAAATAA | 0.145 |
| ACGCGGCA | -0.129 |
| AATTCGTA | 0.263 |
| ATACTGTG | 0.0179 |

| Sequence | binding signal [E-score] |
| --- | --- |
| AACTACTG | 0.436 |
| AAAAGCGC | -0.0281 |
| CAGTTATA | 0.288 |
| AGGTAGTA | 0.364 |
| AATTATAA | 0.361 |
| AGGTAGTG | 0.0916 |
| TGCTACCA | 0.152 |
| ACTAGTAT | 0.422 |
| ATACATAG | 0.391 |
| GATGAACC | -0.136 |
| AAAAGGAG | -0.188 |
| AATGGAGT | 0.0603 |
| ATGCATTG | 0.0725 |
| GGGATTGA | -0.112 |
| CTAATCAA | 0.165 |
| GAGTAGAA | 0.202 |
| ACGGCTTA | -0.0338 |
| AATTGGTA | 0.339 |
| CTCGCGAG | -0.0252 |
| AGTAGAAA | 0.42 |
| AGCGGGGA | -0.076 |
| AACCAGCT | -0.112 |
| GACTACGA | 0.079 |
| ACTAACTG | 0.163 |
| CATAAATA | 0.195 |

| Sequence | binding signal [E-score] |
| --- | --- |
| CGTTCCAC | -0.021 |
| CAAACTCC | -0.0836 |
| AGATATAG | 0.151 |
| CCATGCTA | 0.073 |
| TCAAGTAA | 0.154 |
| ATACAAAA | 0.278 |
| ACTATACG | 0.0122 |
| TACCGCCA | 0.0353 |
| ACCGATAC | 0.117 |
| AGACTACA | 0.0935 |
| AATTACCT | 0.357 |
| ACGTAGAT | 0.222 |
| AACGGTCT | -0.0396 |
| AGACTACC | 0.249 |
| AGGTAGTC | 0.0956 |
| CGTTTGTC | -0.0759 |
| AGCGGCTC | -0.196 |
| CAACCGGC | -0.0977 |
| AGATTAAC | 0.181 |
| AGAATAAG | 0.105 |
| GATTTGTA | 0.249 |
| ACATTGTA | 0.222 |
| ATTACGAG | 0.154 |
| AATGGGAG | -0.0919 |
| ACGAGTCC | -0.192 |

| Sequence | binding signal [E-score] |
| --- | --- |
| ATCTACCC | 0.25 |
| GCAAACCA | -0.161 |
| AAATAGGC | 0.00361 |
| CATGTAGC | 0.384 |
| AAGTACTG | 0.114 |
| GAACCTAC | 0.15 |
| GTATACTA | 0.378 |
| AGAAAAAG | 0.0648 |
| AAATACAC | 0.216 |
| AATTTACG | 0.292 |
| GGAAGCTA | 0.285 |
| TTATTGAA | -0.0458 |
| CATAGTTA | 0.244 |
| AGTGGTCC | -0.177 |
| CCGACTAA | 0.0388 |
| CAGTTACA | 0.24 |
| CACTACAG | -0.0355 |
| CATATGGA | -0.0847 |
| GGTAGTAC | 0.339 |
